# Rows were chosen to be rich in hits. Some 3.1% of all compounds tested hit in one or more screens of this group.
# EWS-Fli block = inhibitors of EWS/Fli oncoprotein transcriptional activity; A673 NR0B1-luciferase reporter, viability-normalised; inhibition, % at 12.6 µM; 350,000 compounds, 0.67% hits; AID 651661;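 active = mean inhibition of at least 50% after viability correction, with every replicate also passing that limit; inconclusive = mean reaches 50% but only one of two replicates passes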;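 note: firefly luciferase signal divided by Alamar Blue viability fluorescence both relative to DMSO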
# TROY NFkB inh = blocks TROY-dependent signaling in reporter cells. inhibition, % at 10 µM. Q293 LMP1-TROYcd NF-kB luciferase reporter, 4 h. 360,000 compounds, 0.98% hits;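 active = compounds whose plate-normalised and pattern-corrected inhibition of the luciferase reporter signal at the single screening dose is 50% or more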
# LGR2 antag = Drosophila LGR2 receptor signaling inhibition; HEK293 LGR2, CRE-luciferase, bursicon-stimulated, 4 h; inhibition, % at 9.99 µM; 380,000 compounds, 0.35% hits; AID 720647;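 active = drop in luminescence signal, shown as inhibition above about 50% in the replicate tests, limit read from the data, passing the limit was not always enough; inconclusive = probably only some replicates passing the limit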;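 note: agonist challenge used bursicon conditioned medium at about half maximal strength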
# TWEAK Fn14 block = blocks TWEAK-Fn14 interaction in a reporter cell assay | TWEAK-stimulated Fn14 reporter cells, luciferase luminescence, 8 h | inhibition, % at 10 µM | 360,000 compounds, 2% hits | AID 1159606; in the data active = inhibition above about 50%
# LMP1 NFkB inh = inhibitors of Epstein-Barr LMP1-induced NF-kappaB reporter | 350,000 compounds, 0.69% hits | inhibition, % at 12.5 µM | AID 504558 | LMP1-induced NF-kappaB luciferase reporter cells, luminescence; in the data active = inhibition above about 41%; inconclusive = no clear call, values can overlap the other calls;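 note: 0% = neutral control wells and 100% = reference inhibitor control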
# PAX8 inh HTS = lowers PAX8-driven luciferase in RMG-I cells; RMG-I TPO-luciferase reporter, SteadyGlo, 24 h; inhibition, % at 12.6 µM; 360,000 compounds, 1.2% hits;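 active = mean replicate inhibition at least 60% with every replicate also reaching 60%; inconclusive = only one of the two criteria is met; inactive = mean below 60% and not all replicates reaching 60%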;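 note: luciferase light reporting Pax8 driven TPO promoter activity; plate controls were median of neutral control wells for no effect and mitoxantrone controls for full effect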
# Starred values were filed as active, the others as inactive; ? = inconclusive; · = not tested or not shown.
SMILES,EWS-Fli block,TROY NFkB inh,LGR2 antag,TWEAK Fn14 block,LMP1 NFkB inh,PAX8 inh HTS
O=C(Oc1ccc(Cl)c2cccnc12)c1cccc([N+](=O)[O-])c1,18.5,5.5,-1.0,21.4,-4.9,8.2
COc1ccc(C(=O)O/N=C(\N)Cc2ccc(Cl)c(Cl)c2)cc1OC,2.8,-2.7,·,92.4*,-23.1,8.0
COc1ccccc1NC(=O)c1c(C)cc(=O)oc1C,5.9,-10.1,2.1,59.7*,-4.8,·
CC1=Nn2c(nnc2-c2ccccc2Cl)SC1,·,-8.4,·,6.1,3.3,·
C=C1CCC[C@]2(C)C[C@H]3OC(=O)C(CNC(C)CC)[C@H]3CC12 (stereo partly specified),11.5,-13.9,5.0,3.7,-4.4,45.4
COc1cccc(/C=N/n2c(C3CCCCC3)n[nH]c2=S)c1OC,8.3,-12.5,-9.3,-5.9,4.7,13.0
Cc1ccc(NNC(=O)C(O)(c2cccc(C(F)(F)F)c2)c2cccc(C(F)(F)F)c2)cc1,-4.3,42.5,·,21.9,-9.7,16.5
Cc1ccc(OCC(=O)OCC(=O)c2c(N)n(C)c(=O)n(C)c2=O)cc1C,·,-11.9,19.1,-20.5,-2.5,·
CC(C)NC(=O)N(C)C[C@H]1Oc2c(NC(=O)NC3CCCCC3)cccc2C(=O)N([C@H](C)CO)C[C@H]1C,-2.7,·,2.7,·,·,·
COc1cccc(C(=O)Nc2ccc(NC(=O)C3CCCCC3)nc2)c1,-27.5,-4.7,17.0,16.8,-8.0,4.3
COC(=O)C1=C(C)N(Cc2ccc(C(F)(F)F)cc2)C(=NCc2ccccc2)NC1c1cccc(F)c1 (stereo unspecified),25.7,·,58.1*,·,·,101.3*
O=C(CCCn1c(=S)[nH]c2cc3c(cc2c1=O)OCO3)N1CCN(c2ccc(Cl)cc2)CC1,·,58.3*,·,16.7,21.8,28.8
O=C(C[C@@H]1C[C@H]2c3cc(NC(=O)CC4CC4)ccc3O[C@H]2[C@H](CO)O1)NCc1ccc(Cl)cc1,5.9,·,-21.2,·,·,-25.0
CCN1[C@@H]2Cn3c(ccc(C4=CCCC4)c3=O)[C@H]1[C@@H](C(=O)N[C@H](C)c1ccccc1)[C@@H]2CO,3.8,·,-13.3,·,·,-7.2
Cc1sc2ncnc(N3CCC(C(=O)N(C)CC(=O)Nc4ccccc4Br)CC3)c2c1C,8.2,30.5,7.7,51.2*,0.5,10.6
Cc1nc2ccccn2c1C(=O)N=Nc1c(O)n(CCC(C)C)c2ccccc12,·,17.6,7.0,68.6*,36.2,5.9
CO[C@H]1CN(C)C(=O)c2ccc(NC(C)=O)cc2OC[C@H](C)N(Cc2cncnc2)C[C@H]1C,-1.2,·,18.9,·,·,·
Cc1ccc(-c2csc(NC(=O)C3=NN(c4ccccc4)C(=O)CC3)n2)cc1,20.7,16.8,7.2,54.6*,6.5,2.9
Oc1ccccc1-c1nc(NC2CCCC2)c2ccccc2n1,17.7,60.5*,18.0,34.2,-19.1,-24.5
Brc1ccc2ncnc(NCc3ccccc3)c2c1,·,54.2*,·,81.8*,59.9*,·
CC(C)OCCCNC(=O)c1cccc(NC(=O)c2ccccc2)c1,-0.8,12.4,-2.7,-33.6,-9.5,126.5*
N#C/C(=N\Nc1ccc(S(=O)(=O)N2CCCCC2)cc1)C(N)=S,-1.3,38.0,8.8,50.2*,4.2,5.4
O=C(C[C@H]1C=C[C@H](NC(=O)Cc2ccccn2)[C@H](CO)O1)NCCc1ccccc1,·,·,20.7,·,·,·
CCc1nc(Nc2ccncc2)c2oc3ccccc3c2n1,·,-14.6,-14.0,-64.7,-27.6,·
COc1ccc(S(=O)(=O)Nc2ccccc2-c2nnn(CC(=O)Nc3ccccc3OC)n2)cc1,·,28.0,0.0,28.5,4.3,27.0
SMILES,EWS-Fli block,TROY NFkB inh,LGR2 antag,TWEAK Fn14 block,LMP1 NFkB inh,PAX8 inh HTS
O=C(O)C(NS(=O)(=O)c1ccc(F)cc1)c1ccccc1 (stereo unspecified),13.7,14.1,-1.8,89.5*,-15.1,9.6
O=C(N[C@@H]1CC[C@@H](CCNS(=O)(=O)c2ccccc2)O[C@@H]1CO)c1cccc(F)c1,-2.0,·,-9.0,·,·,1.0
CCCCCCN(C(=O)CCCCCN1C(=O)NC(c2cccc([N+](=O)[O-])c2)C(C(=O)OCc2ccccc2)=C1C)C(C(=O)NCCCC)c1ccc(OCC(=O)OC)c(C(=O)OC)c1 (stereo unspecified),69.4*,·,-12.7,·,·,49.0
CC(=O)Nc1ccc(OCC(O)Cn2c3ccccc3c3ccccc32)cc1 (stereo unspecified),·,7.2,0.9,19.5,-2.1,4.9
CCCOc1ccc(-c2cc3onc(-c4ccccc4)c3c(=O)n2C)cc1,62.4*,81.4*,-1.4,89.0*,-23.9,-19.4
COc1ccccc1N1CCN(c2ccc(-c3ccccc3)nn2)CC1,·,65.7*,·,70.8*,69.6*,·
C[C@H]1CCCCO[C@H](CN(C)C(=O)Nc2cccc3ccccc23)[C@@H](C)CN([C@@H](C)CO)C(=O)c2cc(NS(=O)(=O)c3ccc(F)cc3)ccc2O1,23.6,·,16.2,·,·,87.4*
C[C@H]1CN([C@@H](C)CO)C(=O)c2cc(NS(C)(=O)=O)ccc2O[C@@H]1CN(C)S(=O)(=O)c1ccccc1,-1.6,·,-0.1,·,·,·
Cc1sc2ncnc(N3CCCCC3)c2c1C,12.3,15.1,2.4,-0.8,12.3,·
CCc1ccc(/C=C2/SC(=S)N(CCCC(=O)Nc3ccccc3C(=O)O)C2=O)cc1,·,74.7*,2.9,32.8,2.4,36.4
O=C(C[C@@H]1C=C[C@H](NS(=O)(=O)c2ccccc2)[C@H](CO)O1)N1CCC(Cc2ccccc2)CC1,0.2,·,-9.1,·,·,9.7
C[C@@H]1CCCCO[C@@H](CN(C)Cc2ccc(Cl)c(Cl)c2)[C@H](C)CN([C@@H](C)CO)C(=O)c2cc(NC(=O)Cc3ccccc3)ccc2O1,9.2,·,1.7,·,·,86.6*
Cc1cc(C)c(C)c(S(=O)(=O)N2CCN(C(=O)c3cc(=O)[nH]c4ccccc34)CC2)c1C,·,7.3,·,53.6*,16.0,·
CC(=O)N(C)C[C@H]1Oc2cc(C#CC(C)(C)O)ccc2S(=O)(=O)N([C@H](C)CO)C[C@H]1C,-5.5,·,-5.1,·,·,·
CNC(=O)c1[nH]cnc1C(=O)N[C@@H](CCCCNC(=O)OC(C)(C)C)C(=O)OC(C)(C)C,-5.5,-16.5,2.0,-4.2,43.7*,-16.7
C[C@@H]1CCCCO[C@@H](CN(C)CC2CCCCC2)[C@H](C)CN([C@@H](C)CO)C(=O)c2cc(NS(=O)(=O)c3ccc(F)cc3)ccc2O1,0.2,·,12.4,·,·,1.7
Cc1[nH]c2ccccc2c1C(C#N)(C#N)C1C(=O)c2ccccc2C1=O,30.6,52.8*,11.7,97.2*,4.5,41.3
COc1ccc(OC)c(NC(=O)c2ccc(OCC(=O)N3CCOCC3)c(OC)c2)c1,-7.4,-11.1,6.0,-22.9,6.2,8.9
O=C(c1ccncc1)N1C[C@H]2[C@@H](c3ccccc31)[C@H](CO)N2Cc1ccccc1F,8.4,·,-16.4,·,·,2.4
CC(=O)Nc1ccc(Nc2nc(C)c([N+](=O)[O-])c(Nc3ccccc3)n2)cc1,·,53.2*,2.0,66.6*,31.5,26.1

# Assay outcomes: PubChem BioAssay, several laboratories
